Some test systems named below: DU-145 prostate; K-562 leukemia; MALME-3M melanoma; MDA-MB-231 breast; RXF 393 renal; SF-268 CNS; SF-295 CNS; SF-539 CNS; UACC-257 melanoma; M14 melanoma; HCT-15 colon; HT29 colon; SNB-75 CNS; U251 CNS; PC-3 prostate; SK-MEL-5 melanoma; UACC-62 melanoma; LOX IMVI melanoma; SK-MEL-28 melanoma; SNB-19 CNS.
Common to all, as to test: NCI-60 one-dose screen, 48 h (100 = growth as untreated, 0 = no growth, -100 = all killed)
Details in all cases: 10 µM unless noted

This is part of a sample that, as a whole, favours compounds with a hit. Of some 83,000 tested, about 20% had one in any assay.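 Step 1: grow cells in 96-well plates. Step 2: add test compound at a single concentration. Step 3: incubate 48 h. Step 4: record percent growth.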 Unmarked numbers belong to inactive results. Active and inactive are the calls of the source. Rule for the calls: active = growth percent below 10; inactive = the rest.

For `CCCCCN1C(=O)/C(=c2\sc3n(c2=O)C2C(NN=3)N(CC)C(=O)N2CC)c2cccc(C)c21` (stereo not given), the growth with DU-145 prostate is 76.6%; in the assay on K-562 leukemia it was 16.2%; in the assay on MALME-3M melanoma, 51.6%; in the assay on MDA-MB-231 breast it was 62.4%; in the assay with RXF 393 renal, 15.1%; with SF-268 CNS, 56.9%. The growth in the assay with SF-295 CNS was 45%; in the assay with SF-539 CNS, 23.8%; with UACC-257 melanoma, 79.8%; with M14 melanoma, 51.4%; in the assay on HCT-15 colon, 19.9%; in the assay with HT29 colon it was 37.9%. The growth is 20.5% with SNB-75 CNS; 61% in the assay with U251 CNS; 40% in the assay with PC-3 prostate; 45.5% with SK-MEL-5 melanoma; 35.4% in the assay on UACC-62 melanoma; 37.9% in the assay with LOX IMVI melanoma.

As for `COc1ccc(/C=N/NC(=O)CSc2nc(-c3cnccn3)cc(-c3cccs3)c2C#N)cc1`, the growth with DU-145 prostate is 61.7%; in the assay on K-562 leukemia it was 79.5%; in the assay on MALME-3M melanoma, 91.9%; in the assay on MDA-MB-231 breast, 70.5%; with RXF 393 renal, 39.7%; with SF-268 CNS it was 83.5%. Moreover, the growth in the assay on SF-295 CNS is 80.3%; in the assay on SF-539 CNS, 39.1%; in the assay with UACC-257 melanoma, 95.9%; in the assay on M14 melanoma, 77.4%; in the assay on HCT-15 colon, 87.3%; with HT29 colon it was 8.86% (active). Besides, the growth in the assay with SNB-75 CNS was 77.3%; with U251 CNS it was 68.1%; in the assay with PC-3 prostate, 72.9%; with SK-MEL-5 melanoma, 72.5%; with UACC-62 melanoma, 59.4%; in the assay on LOX IMVI melanoma, 45.7%. Moreover, in the assay with SK-MEL-28 melanoma, the growth was 77%.

For `O=C1Nc2cc(Cl)ccc2/C1=C\c1ccc(OCc2ccccc2)cc1`, the growth was 101% with DU-145 prostate; 93.1% with K-562 leukemia; 115% in the assay with MALME-3M melanoma; 104% with MDA-MB-231 breast; 114% in the assay on RXF 393 renal; 94.5% with SF-268 CNS. For the same compound, the growth in the assay with SF-295 CNS is 115%; in the assay with SF-539 CNS, 94.5%; in the assay with UACC-257 melanoma, 116%; with M14 melanoma, 96.2%; with HCT-15 colon, 95%; with HT29 colon, 105%. Moreover, the growth with SNB-75 CNS is 73.3%; in the assay on U251 CNS, 104%; in the assay with PC-3 prostate it was 88.2%; in the assay on SK-MEL-5 melanoma it was 97.2%; in the assay on LOX IMVI melanoma, 92.7%; with SK-MEL-28 melanoma, 103%.

As to `COc1cc(C(=O)c2cc(C(C)=O)c3c(C)cccn23)cc(OC)c1OC`, the growth in the assay on DU-145 prostate is 107%; in the assay with K-562 leukemia it was 94.6%; with MALME-3M melanoma it was 89.1%; in the assay with MDA-MB-231 breast, 76.1%; with RXF 393 renal it was 81.1%; in the assay with SF-268 CNS, 106%. Further, the growth in the assay on SF-295 CNS was 109%; with SF-539 CNS, 97.5%; in the assay with UACC-257 melanoma, 98.2%; in the assay on M14 melanoma, 96.1%; with HCT-15 colon, 88.6%; with HT29 colon, 103%. For the same compound, the growth in the assay with SNB-75 CNS was 64.6%; in the assay on U251 CNS it was 96.7%; with PC-3 prostate it was 90.2%; with SK-MEL-5 melanoma, 97.1%; in the assay on UACC-62 melanoma, 70.5%; in the assay on LOX IMVI melanoma it was 96.7%. Further, the growth in the assay on SK-MEL-28 melanoma was 103%.

On to `Cc1cc(C)cc(NC2=C(Cl)C(=O)c3nc(C)ccc3C2=O)c1`, for which the growth was 2.27% (active) in the assay with DU-145 prostate; 6.63% (active) in the assay with K-562 leukemia; 76.1% in the assay with MALME-3M melanoma; 53.8% in the assay on MDA-MB-231 breast; 75% with RXF 393 renal; 85.2% in the assay on SF-268 CNS. For the same compound, the growth in the assay with SF-295 CNS is 77.2%; in the assay on SF-539 CNS, 71.5%; in the assay on UACC-257 melanoma, 30.1%; with M14 melanoma it was 72.8%; in the assay on HCT-15 colon, 9.74% (active); with HT29 colon it was 107%. In addition, the growth with SNB-75 CNS is 96.4%; in the assay on U251 CNS it was 89.8%; in the assay on PC-3 prostate, 59.4%; with SK-MEL-5 melanoma, 69%; with UACC-62 melanoma, 92.7%; in the assay with LOX IMVI melanoma, -3.79% (active). The growth with SK-MEL-28 melanoma was 81.8%.

With `O=S(=O)(Oc1ccc(-c2cn3ccsc3n2)cc1)c1cccc(C(F)(F)F)c1`, the growth in the assay on DU-145 prostate was 103%; in the assay on K-562 leukemia it was 96.9%; in the assay with MALME-3M melanoma it was 91.3%; in the assay with MDA-MB-231 breast, 101%; in the assay with RXF 393 renal, 100%; with SF-268 CNS it was 110%. Also, the growth in the assay on SF-295 CNS was 98.3%; with SF-539 CNS, 101%; in the assay with UACC-257 melanoma it was 99.6%; in the assay with M14 melanoma, 101%; in the assay on HCT-15 colon it was 96.8%; in the assay with HT29 colon, 107%. In addition, the growth is 102% in the assay on SNB-75 CNS; 100% in the assay on U251 CNS; 97.9% in the assay with PC-3 prostate; 98.3% in the assay on SK-MEL-5 melanoma; 81.3% in the assay on UACC-62 melanoma; 112% with LOX IMVI melanoma. In addition, the growth with SK-MEL-28 melanoma was 99.6%.

Take `CC(=C(c1ccc(OCCCN(C)C)cc1)c1ccc(OCCCN(C)C)cc1)c1ccc(Cl)cc1`: the growth in the assay on DU-145 prostate is 98%; with K-562 leukemia it was -13.5% (active); in the assay with MALME-3M melanoma, 85.8%; with MDA-MB-231 breast, 95.4%; in the assay on RXF 393 renal, 80.6%; with SF-268 CNS it was 91.7%. The growth in the assay on SF-295 CNS was 95.2%; in the assay with SF-539 CNS, 81.7%; in the assay on UACC-257 melanoma it was 100%; with M14 melanoma, 92.7%; with HCT-15 colon it was 41.6%; in the assay with HT29 colon, 45.7%. Also, the growth in the assay on SNB-75 CNS is 75.8%; with SNB-19 CNS, 92.9%; in the assay on U251 CNS, 92.1%; in the assay with PC-3 prostate it was 87.5%; with SK-MEL-5 melanoma it was 98.5%; with LOX IMVI melanoma it was 76.6%. Moreover, the growth with SK-MEL-28 melanoma was 99.2%.

`C=C(C)[C@@H]1CC[C@]2(C(=O)NC3CCCCC3)CC[C@]3(C)[C@H](CC[C@@H]4[C@@]5(C)CC[C@H](N)C(C)(C)[C@@H]5CC[C@]43C)[C@@H]12`: the growth in the assay on DU-145 prostate was 105%; in the assay on K-562 leukemia, -34.7% (active); in the assay with MALME-3M melanoma, 95.3%; in the assay with MDA-MB-231 breast, 108%; in the assay with RXF 393 renal it was 93.7%; in the assay on SF-268 CNS, 91.6%. For the same compound, the growth is 103% in the assay on SF-295 CNS; 98.5% with SF-539 CNS; 105% in the assay with UACC-257 melanoma; 103% with M14 melanoma; 39% with HCT-15 colon; 71.8% in the assay with HT29 colon. Also, the growth was 83.9% with SNB-75 CNS; 88.8% with U251 CNS; 72.8% in the assay with PC-3 prostate; 92.7% in the assay on SK-MEL-5 melanoma; 104% in the assay on UACC-62 melanoma; -75.1% (active) in the assay on LOX IMVI melanoma. Moreover, the growth in the assay on SK-MEL-28 melanoma is 109%.

The record behind these values is PubChem BioAssay (NCI).
